# Bioassay records from PubChem BioAssay.
# Hits are enriched below; roughly 8.9% of the tested compounds scored in any of these assays.
# DRD3 antagonist: D3 dopamine receptor (human) antagonism; P35462; D3R cells, DiscoveRx beta-arrestin luminescence, antagonist mode; active compounds read low; max response, negative = inhibition, %; actives 2.5% (n = 360,000); in the data active means max response below about -50%; inconclusive means no clear call, values can overlap the other calls
# Target sequence (P35462 whole entry, looked up): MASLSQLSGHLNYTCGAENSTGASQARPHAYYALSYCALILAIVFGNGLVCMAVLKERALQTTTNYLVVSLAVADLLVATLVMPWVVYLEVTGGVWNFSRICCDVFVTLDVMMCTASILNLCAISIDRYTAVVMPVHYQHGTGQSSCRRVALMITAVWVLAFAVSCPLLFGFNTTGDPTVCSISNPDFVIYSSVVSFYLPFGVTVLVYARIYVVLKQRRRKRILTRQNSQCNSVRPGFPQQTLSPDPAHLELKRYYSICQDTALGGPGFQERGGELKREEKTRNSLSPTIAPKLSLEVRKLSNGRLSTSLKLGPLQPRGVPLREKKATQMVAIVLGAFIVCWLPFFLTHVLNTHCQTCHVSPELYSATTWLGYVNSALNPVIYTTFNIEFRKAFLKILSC
#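 Cells plated overnight at 1500 cells/well, then exposed to library compounds with dopamine controls for 90 minutes at 37 degrees C. DiscoveRx reagent added for 30–60 minutes at room temperature; luminescence read, quantitative HTS format.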
# MCF10A rerep: induces DNA re-replication in MCF 10a normal breast cells. Potency, µM (titrated, usually from 46.1 µM), actives largely listed as activators. actives 2.9% (n = 350,000). MCF 10A DNA re-replication, Hoechst nuclear intensity, 48 h. AID 624296; further: nearly all actives have a fitted effect of over 50% in size
# KB-V1 cytotox: KB-V1 MDR subline cytotoxicity. KB-V1 MDR cells viability, CellTiter-Glo, 72 h. Potency, µM (highest dose often 46.1 µM), hits mostly cytotoxic. actives 3.4% (n = 400,000); further: nearly all actives have a fitted effect of over 60% in size
#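 Cytotoxicity toward P-gp-expressing KB-V1 cells was determined as loss of CellTiter-Glo luminescence after 72 h at 37 degrees C. Compounds were tested in quantitative HTS format across a concentration range, with curves fitted to normalized data.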
# SW480 rereplic: inducers of DNA re-replication in SW480 colon cancer cells; AID 624297; SW480 DNA re-replication, Hoechst DNA content imaging, 48 h; Potency, µM (highest dose often 46.1 µM), usual class: activators; actives 1.8% (n = 340,000); further: nearly all actives have a fitted effect of over 55% in size
#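 Cells (250 per well) received 23 nL compound or DMSO by pin tool and were kept 48 hr at 37 C, 5% CO2. Nuclei were then stained with Hoechst for 40 min and scanned for DNA content.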
# D3 ag: activates the human D3 dopamine receptor | actives 0.58% (n = 410,000) | D3R DiscoveRx beta-arrestin cells, luminescence, 90 min | max activation, %; in the data active means max activation above about 30%
#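 Agonist-mode cell screen: cells plated at 1500/well and incubated overnight at 37 °C, then exposed to library compounds for 90 min at 37 °C. Detection reagent was added for 30–60 min at room temperature, and luminescence was read.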
# KB-3-1 cytotox: kills parental KB-3-1 adenocarcinoma cells; KB-3-1 viability, CellTiter-Glo ATP luminescence, 72 h; Potency, µM (titrated, usually from 46.1 µM), hits mostly cytotoxic; actives 1.4% (n = 400,000); AID 1347075; further: nearly all actives have a fitted effect of over 60% in size
#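 Luminescent ATP read-out (CellTiter-Glo) measures survival of drug-naive KB-3-1 cells after 72 h compound exposure at 37 °C. Titration series was screened from lowest to highest concentration, with DMSO vehicle plates as background controls.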
# A number is an active result; . = inactive; ? = inconclusive; / = no result given; ! = not confirmed by another sample; [ ] = another dose, or the depositor's remark. Unless noted, the call rests on the fitted dose curve; in most records, active means well fitted curve in the direction sought with a large enough effect; inconclusive means small, poorly fitted or top-dose-only effect, or another doubt; inactive means no such curve, though single readings can be large; an effect the other way counts as inactive or inconclusive.
SMILES,DRD3 antagonist,MCF10A rerep,KB-V1 cytotox,SW480 rereplic,D3 ag,KB-3-1 cytotox
COc1cc([C@@H]2c3cc4c(cc3[C@H](OC(C)=O)[C@H]3COC(=O)[C@@H]23)OCO4)cc(OC)c1OC,/,/,?,/,/,0.65µM
COc1cc([C@@H]2c3cc4c(c(O)c3C[C@H]3COC(=O)[C@@H]32)OCO4)cc(OC)c1OC,/,/,4.1µM,/,/,0.52µM
COCCCNC(=O)c1c(N)n(Cc2ccco2)c2nc3ccccc3nc12,.,12µM,.,9.2µM,.,.
C#CCOc1ccc(OC)cc1C(c1c(C)[nH][nH]c1=O)c1c(C)[nH][nH]c1=O,.,?,.,.,.,.
CC(C)C1C(c2ccccc2)N(C)C(c2ccccc2)CC1(O)c1ccccc1 (configuration not stated),.,5.2µM,?,?,.,.
CC12CCC(O)CC1CCC1C2CCC2(C)C(C3=CC(=O)OC3)C(O)CC12O (configuration not stated),.,2.1µM,4.1µM,23µM,.,?
CC(C)(C)n1ncc2c(=O)n(Cc3cccc(Cn4cnc5c(cnn5C(C)(C)C)c4=O)c3F)cnc21,/,.,?,.[9.22 µM],/,?
CCCCn1c(=O)c(C(=O)Nc2ccccc2)c(O)c2ccccc21,.,.,13µM,.,.,.
CCCCCn1c(=O)c(C(=O)Nc2ccccc2C)c(O)c2ccccc21,.,.,.,.,.,.
Nc1c(C(=O)NC2CCCC2)c2nc3ccccc3nc2n1CC1CCCO1 (configuration not stated),.,7.3µM,.,15µM,.,.
COC(=O)C1=C(c2c(C)noc2C)C[C@@H]2CC[C@H]1N2C(=O)NC(C)C,.,.,.,.,.,?
CCCCn1c(=O)c(C(=O)Nc2ncccc2C)c(O)c2ccccc21,.,.,?,.,.,?
COc1cc(C2c3cc4c(c(O)c3CC3COC(=O)C32)OCO4)cc(OC)c1OC (configuration not stated),.,?,0.18µM!,0.052µM,.,0.0082µM!
CN1CCN(c2ccc(Cl)cc2N)CC1,.,.,.,.,.,.
COC(=O)C1=C(c2cc3ccccc3s2)C[C@@H]2CC[C@H]1N2C(=O)N1CCCCC1,-54,18µM,?,?,.,26µM
CN1CC(C(=O)c2ccc([N+](=O)[O-])cc2)C(c2ccc(Cl)cc2)C1 (configuration not stated),-59,.,.,.,.,.
C[C@]12CC[C@H](O)C[C@H]1CC[C@@H]1[C@@H]2C[C@@H](O)[C@]2(C)[C@@H](C3=CC(=O)OC3)CC[C@]12O,.,?,1.6µM,?,.,1.3µM
COc1ccc(CC(=O)N(CCN(C)C)CC2CCCN(Cc3ccccc3F)C2)cc1 (configuration not stated),.,?,.,.,.,.
C=C1C(=O)O[C@@H]2C[C@@H](C)[C@@H]3C=CC(=O)[C@@]3(C)[C@@H](OC(=O)CC(=O)O[C@H]3[C@@H]4C(=C)C(=O)O[C@@H]4C[C@@H](C)[C@@H]4C=CC(=O)[C@]43C)[C@H]12,-110,?,.,?,.,.
O=C1c2ccccc2C(=O)C1C(=O)C(c1ccccc1)c1ccccc1,/,24µM,/,?,.,/
CSc1ccc(CN2CCN(Cc3ccccc3Cl)CC2)cc1,-97,.,.,.,.,.
Oc1ccccc1-c1ccccc1,/,.,/,.,.,/
COCCOc1ccc(C(F)(F)F)cc1NC(=O)CN1C(=O)NC2(CCCc3ccccc32)C1=O (configuration not stated),.,.,.,?,.,.
CC(=O)O[C@H]1CC[C@@]2(C)C(=CC[C@H]3[C@@H]4CC[C@H](C(C)=O)[C@@]4(C)CC[C@@H]32)C1,.,.,?,?,.,.
C=C1C(=O)O[C@@H]2C[C@@H](C)[C@@H]3C4OC4C(=O)[C@@]3(C)[C@@H](O)[C@H]12 (some centres not stated),-91,?,.,?,.,.
